# Test results from paper PMC4336329 (PLoS ONE, 2015).
# About 14,000 (4.5%) of roughly 310,000 compounds showed an effect of 50% or more. The effect is printed as a negative number. This is one part of a sample in which strong results are shown more often than they occur.
# Biological target: human ether-à-go-go-related gene (hERG) potassium channel (human, UniProt Q12809)
# Experiment: primary screen, population patch clamp on CHO cells stably expressing hERG; higher = less effect of the substance
# 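Further: peak tail current of the secondary pulse compared with the same well before compound.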
# Chain of human ether-à-go-go-related gene (hERG) potassium channel (Q12809 whole entry, looked up): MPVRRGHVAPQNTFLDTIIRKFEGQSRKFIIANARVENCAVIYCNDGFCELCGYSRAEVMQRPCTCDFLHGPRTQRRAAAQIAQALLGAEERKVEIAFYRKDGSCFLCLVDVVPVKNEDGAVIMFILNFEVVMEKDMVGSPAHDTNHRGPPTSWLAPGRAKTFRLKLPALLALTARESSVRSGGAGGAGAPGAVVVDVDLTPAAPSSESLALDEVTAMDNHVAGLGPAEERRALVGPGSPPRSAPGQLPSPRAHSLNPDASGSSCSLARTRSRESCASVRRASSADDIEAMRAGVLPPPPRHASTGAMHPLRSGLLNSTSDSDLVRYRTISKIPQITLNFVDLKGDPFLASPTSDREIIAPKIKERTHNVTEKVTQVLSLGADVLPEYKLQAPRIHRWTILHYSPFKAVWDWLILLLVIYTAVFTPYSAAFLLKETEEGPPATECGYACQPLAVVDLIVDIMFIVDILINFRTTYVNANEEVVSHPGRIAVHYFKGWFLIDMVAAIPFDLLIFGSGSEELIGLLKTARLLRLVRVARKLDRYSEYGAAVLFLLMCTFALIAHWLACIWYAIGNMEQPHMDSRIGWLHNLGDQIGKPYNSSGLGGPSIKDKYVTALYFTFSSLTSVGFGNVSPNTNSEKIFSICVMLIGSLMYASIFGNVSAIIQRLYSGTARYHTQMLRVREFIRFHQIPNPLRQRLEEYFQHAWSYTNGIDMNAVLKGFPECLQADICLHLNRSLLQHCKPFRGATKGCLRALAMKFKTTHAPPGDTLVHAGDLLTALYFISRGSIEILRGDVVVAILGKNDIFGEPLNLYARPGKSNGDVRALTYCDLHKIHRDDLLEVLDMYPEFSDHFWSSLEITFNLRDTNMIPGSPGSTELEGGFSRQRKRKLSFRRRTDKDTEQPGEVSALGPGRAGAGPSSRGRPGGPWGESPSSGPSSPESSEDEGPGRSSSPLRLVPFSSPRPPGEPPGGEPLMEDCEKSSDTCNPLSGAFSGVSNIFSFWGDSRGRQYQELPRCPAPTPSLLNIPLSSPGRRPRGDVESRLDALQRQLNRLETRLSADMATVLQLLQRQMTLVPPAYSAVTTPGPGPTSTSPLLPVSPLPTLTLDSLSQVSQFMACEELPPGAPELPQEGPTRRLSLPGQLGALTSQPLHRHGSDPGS
row,Compound,"hERG current change (%, negative = inhibition) at 10uM"
1,Cc1nn2c(-c3cccc(NC(=O)CSc4nc5ccccc5o4)c3)nnc2c2ccccc12,-70.8%
2,CC(=O)NC(=O)COC(=O)/C=C/c1c(C)nn(Cc2c(Cl)cccc2Cl)c1Cl,-2.82%
3,O=C(Nc1ccc(N2CCN(C(=O)c3cccs3)CC2)cc1)c1ccco1,17.7%
4,COc1ccc(C)cc1Nc1n[n+](-c2ccccc2)c(-c2c(Cl)cccc2Cl)s1.[Cl-],-55.9%
5,Fc1cccc(CNCCc2c[nH]c3ccccc23)c1.O=C(O)C(=O)O,-7.63%
6,Cc1ccc2c(c1)C1CN(C)CCC1N2C(=O)c1ccc(Br)o1 (stereo not drawn),-38%
7,c1ccc(CN2CCN(c3nc4ccccc4c4ccccc34)CC2)cc1,-3.19%
8,COc1ccccc1N1CCN(C(=O)c2c(-c3c(Cl)cccc3Cl)noc2C)CC1,2.17%
9,O=C(NCCN1CCOCC1)c1cccc(S(=O)(=O)N2CCCCCC2)c1,7.38%
10,CCCCn1c(NCc2ccc(N(C)C)cc2)nc2ccccc21,-43.7%
11,COc1ccc(CCN2CCCC(CN(C)Cc3cc(OC)c(OC)c(OC)c3)C2)cc1 (stereo not drawn),-51.6%
12,O=C(NCCC1=CCCCC1)c1cccc2c1C(=O)N(C1CCCCC1)C2,9.87%
13,c1ccc(CCn2c(SCc3ccccc3)nnc2-c2ccncc2)cc1,-41.4%
14,CCn1cc(S(=O)(=O)CC(=O)Nc2ccc3c(c2)OCCO3)c2ccccc21,-13.1%
15,COc1ccc(-c2[nH]ncc2CN2CCCCCCC2)c(OC)c1,-54.7%
16,COc1ccc(CN2CCN(Cc3cccn3-c3ncccn3)CC2CCO)c(C)c1C (stereo not drawn),-81.6%
17,CN1CCN(C(CNS(=O)(=O)c2cccs2)c2cccnc2)CC1 (stereo not drawn),-21.4%
18,CC(Oc1ccccc1)C(=O)N1CCN(c2ccc(N3CCCCC3)nn2)CC1 (stereo not drawn),-28.5%
19,COc1cccc2sc(N(CCCN(C)C)C(=O)c3ccc(S(=O)(=O)N4CCc5ccccc5C4)cc3)nc12.Cl,3.58%
20,COc1ccc(S(=O)(=O)N2CCOCC2)cc1C(=O)NCC(c1ccco1)N1CCCC1 (stereo not drawn),3%

row,Compound,"hERG current change (%, negative = inhibition) at 10uM"
1,COc1ccc(Nc2cc3n(c(=O)n2)CCc2cc(OC)c(OC)cc2-3)cc1,4.8%
2,COc1ccc(N2CCN(C(=O)C3CCCN(S(=O)(=O)c4c(C)noc4C)C3)CC2)cc1 (stereo not drawn),-59.9%
3,CC(C)CCNC(=O)C1CCC(=O)N1CCc1ccccc1 (stereo not drawn),9.14%
4,CCc1cccc(NS(=O)(=O)c2c(C)nc3scc(C)n3c2=O)c1,9.84%
5,CCCN1CCC(=O)N([C@H](CSc2ccc(Br)cc2)Cc2ccccc2)CC1,-71.2%
6,Cc1ccc(CSc2nc3c(c(=O)[nH]2)C(c2ccncc2)C2=C(CCCC2=O)N3)cc1 (stereo not drawn),9.42%
7,Cl.O=C(CN1CCCC1)Nc1ccc2c(c1)CCC2,-1.69%
8,O=[N+]([O-])c1ccc(-c2ccc(/C=N/c3c(-c4ccco4)nc4ccccn34)o2)cc1,8.33%
9,COc1ccc(-c2ccc(CNCc3ccccn3)o2)cc1Cl.Cl,-7.77%
10,CC1(OC(=O)CCc2ccccc2)C(=O)C=C2C=C(c3ccc(C#N)cc3)N(Cc3ccccc3)C=C2C1=O (stereo not drawn),-51.9%
11,CCCN1CNC(=S)N(Cc2ccccc2)C1,12.2%
12,O=C(O)/C=C/C(=O)Nc1cccc(C(F)(F)F)c1,7.79%
13,C/C(=C1/SC(N2CCOCC2)=NC1=O)c1ccc(Br)cc1,14.8%
14,Cn1c(N)c(C(=O)NCc2ccccc2Cl)sc1=S,18%
15,CCOC(=O)C1CCN(S(=O)(=O)c2ccc(NC(=O)OC)cc2)CC1,-56.5%
16,COc1ccc(NC(=O)c2ccc(-c3ccc([N+](=O)[O-])cc3)o2)cc1,-33.1%
17,CCOc1ccc(C(=O)N2CCN(C(=O)c3ccco3)CC2)cc1OCC,-5.57%
18,c1ccc2c(c1)SCc1nnc(-c3ccncc3)n1-2,-2.6%
19,CC(C)[C@H](NC(=O)OCc1ccccc1)C(=O)OCc1cc(=O)oc2cc(O)ccc12,-46.7%
